Measurements from the supplement of paper PMC9433436.
± gives the standard deviation of the averaged measurements. The full ranking holds about 4,100 sequences; the median of “relative kcat/Km (krel) vs genomic leader AAAGAU” is about 1.7, and the highest 2% start at about 6.5. This is one part of a sample in which the highest values are shown more often than they occur.

Molecular target: T1, E. coli RNase P holoenzyme (M1 P RNA + rnpA protein) (UniProt P0A7Y8)
T1 sequence: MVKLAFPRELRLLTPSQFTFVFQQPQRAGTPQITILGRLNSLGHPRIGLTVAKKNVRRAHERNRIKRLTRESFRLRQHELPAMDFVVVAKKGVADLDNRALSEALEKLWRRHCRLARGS
Assay: relative kcat/Km (krel) vs genomic leader AAAGAU (relative (reference leader = 1)); higher = faster RNase P cleavage
Procedure: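 HTS-Kin: a pool of ptRNA-Met (21C construct) with all 4096 combinations of 5' leader nucleotides N(-6) to N(-1) was processed in vitro by E. coli RNase P (P RNA + rnpA/C5 protein) under multiple-turnover conditions at 37 C, pH 8, 17.5 mM MgCl2. Residual substrate was Illumina-sequenced at several fractions reacted, and relative kcat/Km (krel) was computed by internal competition kinetics, calibrated to the genomic leader (AAAGAU = 1). The listed hexamer is the varied N(-6)..N(-1) leader (DNA letters), and it sits between a fixed 5' stem-loop flank (GCAUGCACGAAAGUGCGUGCUAUGAA) and the mature tRNA-Met starting GGCUACGUAGCUCAGUUGG. Two technical replicates are averaged.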

[1] = fraction of substrate reacted: ~13-16% (15.68% repeat 1, 13.17% repeat 2)
[2] = fraction of substrate reacted: ~26-29% (28.66% repeat 1, 26.4% repeat 2)
[3] = fraction of substrate reacted: ~9-10% (9.79% repeat 1, 9.1% repeat 2)

For AATTAG, the “relative kcat/Km” value [1] was 1.34 ± 0.23 and the “relative kcat/Km” value [2] was 3.09 ± 1.5.

With ATCGCC the “relative kcat/Km” value [3] was 4.35 ± 0.56, the “relative kcat/Km” value [1] was 5.34 ± 2 and the “relative kcat/Km” value [2] was 7.69 ± 3.

For ATCTAT, the “relative kcat/Km” value [3] was 3.93 ± 1.4, the “relative kcat/Km” value [1] was 5.38 ± 1 and the “relative kcat/Km” value [2] was 7.98 ± 3.7.

In the case of TCATGG, the “relative kcat/Km” value [3] is reported as 0.253 ± 0.062, the “relative kcat/Km” value [1] is reported as 0.443 ± 0.084 and the “relative kcat/Km” value [2] is reported as 0.476 ± 0.47.

In the case of GCATAA, the “relative kcat/Km” value [3] is reported as 1.89 ± 0.96, the “relative kcat/Km” value [1] is reported as 2 ± 0.52 and the “relative kcat/Km” value [2] is reported as 3.04 ± 1.1.

CTCAAG was tested, and the “relative kcat/Km” value [3] was 2.69 ± 2, the “relative kcat/Km” value [1] was 2.93 ± 1.3 and the “relative kcat/Km” value [2] was 4.67 ± 1.1.

TTCGTA was tested, and the “relative kcat/Km” value [3] was 3.36 ± 1.3, the “relative kcat/Km” value [1] was 4.26 ± 0.22 and the “relative kcat/Km” value [2] was 6.35 ± 2.4.

For TCGTAA, the “relative kcat/Km” value [3] was 3.3 ± 0.9, the “relative kcat/Km” value [1] was 3.79 ± 0.62 and the “relative kcat/Km” value [2] was 6.16 ± 2.7.

TGTATC was tested, and the “relative kcat/Km” value [3] was 1.92 ± 0.29, the “relative kcat/Km” value [1] was 2.43 ± 0.36 and the “relative kcat/Km” value [2] was 4 ± 1.6.

With TTCAAT the “relative kcat/Km” value [3] was 4.1 ± 1.6, the “relative kcat/Km” value [1] was 5.53 ± 0.71 and the “relative kcat/Km” value [2] was 9.07 ± 3.9.

In the case of GAAGGC, the “relative kcat/Km” value [3] is reported as 1.24 ± 0.64.

For TCGTAT, the “relative kcat/Km” value [3] was 4.13 ± 0.92, the “relative kcat/Km” value [1] was 4.78 ± 0.97 and the “relative kcat/Km” value [2] was 7.28 ± 3.4.

For TCAGCC, the “relative kcat/Km” value [3] was 2.48 ± 0.96, the “relative kcat/Km” value [1] was 2.37 ± 0.56 and the “relative kcat/Km” value [2] was 3.15 ± 0.59.

In the case of TCCAGC, the “relative kcat/Km” value [3] is reported as 4.58 ± 2.5, the “relative kcat/Km” value [1] is reported as 4.83 ± 0.15 and the “relative kcat/Km” value [2] is reported as 6.09 ± 2.

In the case of GCCAAC, the “relative kcat/Km” value [3] is reported as 1.34 ± 0.25, the “relative kcat/Km” value [1] is reported as 1.28 ± 1.1 and the “relative kcat/Km” value [2] is reported as 3.94 ± 1.

GCTTTC was tested, and the “relative kcat/Km” value [3] was 2.29 ± 2.1, the “relative kcat/Km” value [1] was 1.88 ± 0.58 and the “relative kcat/Km” value [2] was 2.09 ± 0.45.

For CGTTAC, the “relative kcat/Km” value [3] was 3.84 ± 0.72, the “relative kcat/Km” value [1] was 5.28 ± 1.9 and the “relative kcat/Km” value [2] was 7.82 ± 2.9.

With TGTTCC the “relative kcat/Km” value [3] was 2.41 ± 1.7, the “relative kcat/Km” value [1] was 3.08 ± 0.79 and the “relative kcat/Km” value [2] was 3.89 ± 1.1.

With GGGGCG the “relative kcat/Km” value [3] was 0.268 ± 0.026 and the “relative kcat/Km” value [2] was 0.656 ± 0.0035.

TATCGA was tested, and the “relative kcat/Km” value [3] was 3.95 ± 1.2, the “relative kcat/Km” value [1] was 4.7 ± 0.84 and the “relative kcat/Km” value [2] was 6.39 ± 2.6.

In the case of AACTTC, the “relative kcat/Km” value [3] is reported as 3.37 ± 1.2, the “relative kcat/Km” value [1] is reported as 3.49 ± 0.17 and the “relative kcat/Km” value [2] is reported as 4.33 ± 1.5.

In the case of CCTCCC, the “relative kcat/Km” value [3] is reported as 0.874 ± 0.5, the “relative kcat/Km” value [1] is reported as 1.06 ± 0.17 and the “relative kcat/Km” value [2] is reported as 1.57 ± 0.17.

For CTTCTT, the “relative kcat/Km” value [3] was 2.75 ± 1.4, the “relative kcat/Km” value [1] was 3.05 ± 0.55 and the “relative kcat/Km” value [2] was 3.45 ± 0.96.

CGTTAG was tested, and the “relative kcat/Km” value [3] was 2.87 ± 1.6, the “relative kcat/Km” value [1] was 2.22 ± 0.3 and the “relative kcat/Km” value [2] was 4 ± 1.2.

With TTGCGA the “relative kcat/Km” value [3] was 1.1 ± 0.36, the “relative kcat/Km” value [1] was 1.53 ± 0.44 and the “relative kcat/Km” value [2] was 1.91 ± 0.14.

With GCCTTT the “relative kcat/Km” value [3] was 3.36 ± 1.7, the “relative kcat/Km” value [1] was 3.71 ± 0.066 and the “relative kcat/Km” value [2] was 5.06 ± 1.7.

ACCCCC was tested, and the “relative kcat/Km” value [3] was 2.28 ± 0.72, the “relative kcat/Km” value [1] was 1.22 ± 0.62 and the “relative kcat/Km” value [2] was 3.15 ± 1.3.

AGATGT was tested, and the “relative kcat/Km” value [3] was 0.906 ± 0.45 and the “relative kcat/Km” value [2] was 1.84 ± 1.7.

CGCGAA was tested, and the “relative kcat/Km” value [3] was 2.89 ± 0.49, the “relative kcat/Km” value [1] was 3.39 ± 1.2 and the “relative kcat/Km” value [2] was 4.94 ± 1.5.

In the case of AGTAAT, the “relative kcat/Km” value [3] is reported as 2.83 ± 0.62, the “relative kcat/Km” value [1] is reported as 3.38 ± 0.27 and the “relative kcat/Km” value [2] is reported as 5.07 ± 2.3.

In the case of TTCATC, the “relative kcat/Km” value [3] is reported as 4.42 ± 1.8, the “relative kcat/Km” value [1] is reported as 5.94 ± 0.79 and the “relative kcat/Km” value [2] is reported as 8.86 ± 3.8.

TCATAT was tested, and the “relative kcat/Km” value [3] was 4.21 ± 1.4, the “relative kcat/Km” value [1] was 5.49 ± 1 and the “relative kcat/Km” value [2] was 8.18 ± 3.4.

With TGTTAG the “relative kcat/Km” value [3] was 2.17 ± 1.1, the “relative kcat/Km” value [1] was 2.36 ± 0.065 and the “relative kcat/Km” value [2] was 4.6 ± 1.1.

TTCGCA was tested, and the “relative kcat/Km” value [3] was 4.21 ± 0.84, the “relative kcat/Km” value [1] was 6.08 ± 1.7 and the “relative kcat/Km” value [2] was 8.75 ± 3.8.

In the case of GTCCAC, the “relative kcat/Km” value [3] is reported as 5.04 ± 1.9, the “relative kcat/Km” value [1] is reported as 6.06 ± 1.1 and the “relative kcat/Km” value [2] is reported as 8.78 ± 3.9.

For ATCGAT, the “relative kcat/Km” value [3] was 1.99 ± 0.67, the “relative kcat/Km” value [1] was 3 ± 0.7 and the “relative kcat/Km” value [2] was 3.36 ± 1.2.

With CTCTAA the “relative kcat/Km” value [3] was 4.48 ± 1.2, the “relative kcat/Km” value [1] was 6.21 ± 1.1 and the “relative kcat/Km” value [2] was 8.82 ± 3.7.

In the case of GTCCAG, the “relative kcat/Km” value [3] is reported as 2.58 ± 1, the “relative kcat/Km” value [1] is reported as 2.9 ± 0.5 and the “relative kcat/Km” value [2] is reported as 5.48 ± 2.

In the case of TCCGAG, the “relative kcat/Km” value [3] is reported as 2.34 ± 0.033, the “relative kcat/Km” value [1] is reported as 2.52 ± 1.4 and the “relative kcat/Km” value [2] is reported as 5.01 ± 2.2.

For TTGTTC, the “relative kcat/Km” value [3] was 1.96 ± 0.092, the “relative kcat/Km” value [1] was 2.08 ± 0.17 and the “relative kcat/Km” value [2] was 3.27 ± 1.5.

In the case of CCAACC, the “relative kcat/Km” value [1] is reported as 1.11 ± 0.49 and the “relative kcat/Km” value [2] is reported as 1.3 ± 0.39.

ATCCGC was tested, and the “relative kcat/Km” value [3] was 3.93 ± 0.99, the “relative kcat/Km” value [1] was 4.36 ± 1.7 and the “relative kcat/Km” value [2] was 6.74 ± 2.5.

For CGGATT, the “relative kcat/Km” value [2] was 0.799 ± 0.34.

TATGGT was tested, and the “relative kcat/Km” value [2] was 1.77 ± 1.3.

With ATCTGA the “relative kcat/Km” value [3] was 3.86 ± 1.9, the “relative kcat/Km” value [1] was 3.98 ± 0.23 and the “relative kcat/Km” value [2] was 6.19 ± 2.2.

For CTCACA, the “relative kcat/Km” value [3] was 3.32 ± 0.59, the “relative kcat/Km” value [1] was 3.94 ± 0.75 and the “relative kcat/Km” value [2] was 5.85 ± 2.7.

With CCTAGA the “relative kcat/Km” value [3] was 3.14 ± 2.6, the “relative kcat/Km” value [1] was 2.71 ± 0.26 and the “relative kcat/Km” value [2] was 3.57 ± 0.52.

CTCGAC was tested, and the “relative kcat/Km” value [3] was 5.18 ± 1.3, the “relative kcat/Km” value [1] was 6.72 ± 2.8 and the “relative kcat/Km” value [2] was 9.16 ± 4.6.

For GATTGA, the “relative kcat/Km” value [3] was 2.31 ± 0.22, the “relative kcat/Km” value [1] was 3.98 ± 1.1 and the “relative kcat/Km” value [2] was 4.96 ± 2.3.

With AGTCAG the “relative kcat/Km” value [3] was 2.12 ± 2, the “relative kcat/Km” value [1] was 1.91 ± 0.42 and the “relative kcat/Km” value [2] was 3.69 ± 0.62.

With GACATC the “relative kcat/Km” value [3] was 3.66 ± 0.77, the “relative kcat/Km” value [1] was 3.95 ± 1.1 and the “relative kcat/Km” value [2] was 5.9 ± 2.2.

With GAATTA the “relative kcat/Km” value [3] was 1.25 ± 0.15, the “relative kcat/Km” value [1] was 1.82 ± 0.37 and the “relative kcat/Km” value [2] was 2.25 ± 0.75.

For ACCGGT, the “relative kcat/Km” value [2] was 1.78 ± 1.1.

For TCCTGA, the “relative kcat/Km” value [3] was 3.23 ± 0.83, the “relative kcat/Km” value [1] was 4.19 ± 0.42 and the “relative kcat/Km” value [2] was 6.6 ± 2.5.

CGCGTA was tested, and the “relative kcat/Km” value [3] was 2.07 ± 0.78, the “relative kcat/Km” value [1] was 1.48 ± 0.56 and the “relative kcat/Km” value [2] was 2.18 ± 0.99.

ATACTT was tested, and the “relative kcat/Km” value [3] was 1.93 ± 1.3, the “relative kcat/Km” value [1] was 1.97 ± 0.58 and the “relative kcat/Km” value [2] was 2.62 ± 1.1.

AACTAG was tested, and the “relative kcat/Km” value [3] was 3.36 ± 2.5, the “relative kcat/Km” value [1] was 2.8 ± 0.61 and the “relative kcat/Km” value [2] was 3.95 ± 1.3.
